The whole screen tested about 360,000 compounds, of which about 130 (0.036%) were called active. Rule as the data show it: active = potentiation above about 30%; inactive = the rest. Only a selection was taken, and actives are over-represented in it overall.

D(1A) dopamine receptor (Homo sapiens), sequence (P21728 whole entry, looked up): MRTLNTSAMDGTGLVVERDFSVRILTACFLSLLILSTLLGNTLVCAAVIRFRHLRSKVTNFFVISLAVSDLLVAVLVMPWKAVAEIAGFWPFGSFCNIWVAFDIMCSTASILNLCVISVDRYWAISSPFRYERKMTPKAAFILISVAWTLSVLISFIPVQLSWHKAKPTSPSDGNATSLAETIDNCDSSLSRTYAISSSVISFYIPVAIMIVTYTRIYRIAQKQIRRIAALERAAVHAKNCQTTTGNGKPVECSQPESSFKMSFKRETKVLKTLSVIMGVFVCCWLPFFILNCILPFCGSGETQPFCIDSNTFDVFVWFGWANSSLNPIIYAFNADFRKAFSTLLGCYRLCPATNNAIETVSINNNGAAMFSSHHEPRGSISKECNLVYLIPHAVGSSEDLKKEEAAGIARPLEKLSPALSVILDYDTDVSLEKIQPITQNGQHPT

This assay has as its target D(1A) dopamine receptor (Homo sapiens) (UniProt P21728). In words: Potentiators of Human D1 Dopamine Receptor: qHTS. Also: 0% is about no effect. The note with it: HEK293 TREx D1 cells, calcium flux, dopamine EC20 potentiation; at 10 µM; active compounds read high. An excerpt: Dopamine receptors (DARs) are involved in the etiology and/or therapy of a number of neuropsychiatric and endocrine disorders. For instance, all receptor-based antiparkinsonian drugs work via stimulating the D1 DAR subtype whereas all FDA-approved antipsychotic agents are antagonists of this receptor. […] There are three different types of allosteric modulators that we are seeking, two of which will stimulate or augment receptor signaling, allosteric agonists and potentiators, while the third, allosteric antagonists, will attenuate receptor signaling. The present primary screening assay measures compound potentiation of an EC20 dopamine response by tracking calcium flux in a […], inducible Hek293 Trex D1 cell line.
NIH Chemical Genomics Center [NCGC]
NIH Molecular Libraries Probe Centers Network [MLPCN]
Assay Submitter (PI): David Sibley
Freshly passaged cells are plated in 1536 well black, clear bottom plates at a density of 4000 cells/well in 3 ul of complete media containing 1x tetracycline inducer. After an overnight incubation at 30 C in 5% CO2, cells are loaded with 2 ul of the no wash Calcium Assay Kit (ABD Bioquest) and incubated at room temperature for 30 to 90 minutes. A 10 cycle (1 second/cycle) baseline measurement is taken and then the FDSS online 1536 pintool delivers 23 nl of compound library (as well as dopamine controls) to the plate. The plate is measured for kinetically at 1 cycle/sec for 180 seconds and is considered to be the agonist portion of the assay (eg, compounds which activate a positive calcium response during this portion are flagged as potential agonists). Following the 180 second read, 1 ul of an EC20 of dopamine is delivered by an onboard pipette head. Measurements are taken kinetically for an additional 180 seconds.
On to `O=C1C2(Cl)C3(Cl)C4(Cl)C(Cl)(Cl)C5(Cl)C3(Cl)C1(Cl)C5(Cl)C24Cl` (stereo not given), for which the potentiation was 54.8% (active).

As for `Clc1cccc(Cl)c1Cl`, the potentiation was -1.55% (inactive).

`CNC(=O)O/N=C(\N)Cc1csc2ccccc12`: the potentiation was -9.15% (inactive).

Turning to `COP(=O)(NS(=O)(=O)c1ccccc1)OC`, the potentiation was -2.85% (inactive).

Consider `Cc1cccc(-n2c(O)c(C=NC34CN5CN(CN(C5)C3)C4)c(=O)[nH]c2=O)c1`, for which the potentiation was -1.15% (inactive).

The values are drawn from PubChem BioAssay AID504651 (National Center for Advancing Translational Sciences (NCATS), 2011).
